The supplement of paper PMC9262897, “Low-cost anti-mycobacterial drug discovery using engineered E. coli” (Nature Communications, 2022)
Counter-ions that a name gives are not always drawn. ± gives the standard deviation of the averaged measurements.

System: E. coli TESEC Mtb Alr
Assay: growth (OD600 after 10 h); higher = more growth (less inhibition)
Details: compound 0.1 mM
Protocol: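 TESEC Mtb Alr E. coli, or the Alr+ wild-type control, in 384-well plates with Prestwick library compounds at 0.1 mM and 1% DMSO, across arabinose induction levels of 1E3 to 1E7 nM. Growth is read as OD600 after 10 h at 37 °C in triplicate biological replicates.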

[1] = arabinose 1000 nM, raw OD600 reference: median of DMSO wells 0.294, cell-free background 0.041
[2] = arabinose 10000 nM, raw OD600 reference: median of DMSO wells 0.264, cell-free background 0.041
[3] = arabinose 100000 nM, raw OD600 reference: median of DMSO wells 0.201, cell-free background 0.041
[4] = arabinose 1000000 nM, raw OD600 reference: median of DMSO wells 0.193, cell-free background 0.041
[5] = arabinose 10000000 nM, raw OD600 reference: median of DMSO wells 0.146, cell-free background 0.041

| Compound | growth [1] | growth [2] | growth [3] | growth [4] | growth [5] |
| --- | --- | --- | --- | --- | --- |
| Cc1ccc(N(CC2=NCCN2)c2cccc(O)c2)cc1 [Phentolamine hydrochloride] | 0.287 ± 0.0088 | 0.27 ± 0.0075 | 0.2 ± 0.0085 | 0.173 ± 0.0079 | 0.161 ± 0.0026 |
| CN(Cc1cnc2nc(N)nc(N)c2n1)c1ccc(C(=O)N[C@@H](CCC(=O)O)C(=O)O)cc1 [Methotrexate] | 0.285 ± 0.011 | 0.244 ± 0.013 | 0.195 ± 0.011 | 0.155 ± 0.0048 | 0.144 ± 0.002 |
| CC(C)(C)C(=O)OCOC(=O)[C@@H]1N2C(=O)[C@@H](NC(=O)[C@H](N)c3ccccc3)[C@H]2SC1(C)C [Pivampicillin] | 0.351 ± 0.0076 | 0.285 ± 0.011 | 0.298 ± 0.011 | 0.207 ± 0.02 | 0.203 ± 0.0048 |
| N#CC(c1ccc(Cl)cc1)c1c(Cl)cc(-n2ncc(=O)[nH]c2=O)cc1Cl (stereo not given) [Diclazuril] | 0.0423 ± 0.004 | 0.0402 ± 0.0002 | 0.0425 ± 0.0014 | 0.0405 ± 0.00045 | 0.0479 ± 0.0017 |
| CCC(C)(C)C(=O)O[C@H]1C[C@@H](C)C=C2C=C[C@H](C)[C@H](CC[C@@H]3C[C@@H](O)CC(=O)O3)[C@H]21 [Simvastatin] | 0.201 ± 0.015 | 0.161 ± 0.0024 | 0.113 ± 0.0033 | 0.053 ± 0.0021 | 0.0742 ± 0.004 |
| CC12CC3CC(C)(C1)CC(N)(C3)C2 [Memantine Hydrochloride] | 0.207 ± 0.007 | 0.237 ± 0.017 | 0.184 ± 0.0066 | 0.195 ± 0.019 | 0.175 ± 0.0048 |
| CNCCCN1c2ccccc2CCc2ccccc21 [Desipramine hydrochloride] | 0.228 ± 0.021 | 0.275 ± 0.013 | 0.199 ± 0.021 | 0.1277 ± 0.00069 | 0.168 ± 0.0031 |
| CC(C)(Sc1cc(C(C)(C)C)c(O)c(C(C)(C)C)c1)Sc1cc(C(C)(C)C)c(O)c(C(C)(C)C)c1 [Probucol] | 0.298 ± 0.014 | 0.259 ± 0.0043 | 0.236 ± 0.028 | 0.172 ± 0.0035 | 0.173 ± 0.02 |
